Measurements published in the supplement of paper PMC7411054.

Key:
Details in all cases: treatment time: 24 h
HepG2-ACTB-RAB5A = test: lowest phenotypically active concentration; higher = less potent
Procedure, shortened: (§1)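 Four wells per concentration (0.3, 1, 3 or 9 µM) were treated for 24 h in each of fifteen gene-edited reporter lines from A549, HepG2 and WPMY1 cells, then imaged live. After normalising live-cell features to solvent control wells, deviation was defined as ≥3 of 4 wells lying past the 95th percentile of control Euclidean distances. Reproducibility was defined as a median replicate Pearson correlation above the 95th percentile of non-replicates. Both had to hold for phenotypic activity.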

HepG2-CANX-COX4 = test: as above
Procedure, shortened: as §1

HepG2-GM130-SQSTM1 = test: as above
Procedure, shortened: as §1

HepG2-TUBA1B-RELA = test: as above
Procedure, shortened: as §1

WPMY1-ACTB-RAB5A [1] = test: as above
Procedure, shortened: as §1

WPMY1-CANX-COX4 = test: as above
Procedure, shortened: as §1

WPMY1-GM130-SQSTM1 = test: as above
Procedure, shortened: as §1

WPMY1-TP53BP1-CLTA = test: as above
Procedure, shortened: as §1

WPMY1-TUBA1B-RELA = test: as above
Procedure, shortened: as §1

WPMY1-ACTB-RAB5A [2] = test: phenotypically active (imaging signature differs from DMSO and reproducible) at any of 0.3-9 uM (binary (1 = active, 0 = inactive)); higher = active
Procedure, shortened: as §1

Compound: Cc1ccc(C(=O)N(CCCN)[C@@H](c2oc3cc(Cl)ccc3c(=O)c2Cc2ccccc2)C(C)C)cc1
- lowest phenotypically active concentration (HepG2-ACTB-RAB5A): ≤ 0.3 µM
- lowest phenotypically active concentration (HepG2-CANX-COX4): ≤ 0.3 µM
- lowest phenotypically active concentration (HepG2-GM130-SQSTM1): ≤ 0.3 µM
- lowest phenotypically active concentration (HepG2-TUBA1B-RELA): ≤ 0.3 µM
- lowest phenotypically active concentration (WPMY1-ACTB-RAB5A [1]): ≤ 0.3 µM
- lowest phenotypically active concentration (WPMY1-CANX-COX4): 3 µM
- lowest phenotypically active concentration (WPMY1-GM130-SQSTM1): ≤ 0.3 µM
- lowest phenotypically active concentration (WPMY1-TP53BP1-CLTA): ≤ 0.3 µM
- lowest phenotypically active concentration (WPMY1-TUBA1B-RELA): ≤ 0.3 µM
- phenotypically active (WPMY1-ACTB-RAB5A [2]): 1 (active)

Compound: CNC1CCC2(C)C(=CCC3C2CCC24CN(C)C(C)C2CCC34)C1 (stereo not given) [Isoconessimine]
- lowest phenotypically active concentration (HepG2-ACTB-RAB5A): 1 µM
- lowest phenotypically active concentration (HepG2-CANX-COX4): 9 µM
- lowest phenotypically active concentration (HepG2-GM130-SQSTM1): 1 µM
- lowest phenotypically active concentration (HepG2-TUBA1B-RELA): 1 µM
- lowest phenotypically active concentration (WPMY1-ACTB-RAB5A [1]): 1 µM
- lowest phenotypically active concentration (WPMY1-CANX-COX4): 3 µM
- lowest phenotypically active concentration (WPMY1-GM130-SQSTM1): 3 µM
- lowest phenotypically active concentration (WPMY1-TP53BP1-CLTA): 3 µM
- lowest phenotypically active concentration (WPMY1-TUBA1B-RELA): 3 µM
- phenotypically active (WPMY1-ACTB-RAB5A [2]): 1 (active)

Compound: CCCCc1oc2ccccc2c1C(=O)c1cc(I)c(OCCN(CC)CC)c(I)c1 [amiodarone]
- lowest phenotypically active concentration (HepG2-ACTB-RAB5A): 9 µM
- lowest phenotypically active concentration (HepG2-CANX-COX4): 9 µM
- lowest phenotypically active concentration (HepG2-GM130-SQSTM1): 9 µM
- lowest phenotypically active concentration (HepG2-TUBA1B-RELA): 3 µM
- lowest phenotypically active concentration (WPMY1-ACTB-RAB5A [1]): 9 µM
- lowest phenotypically active concentration (WPMY1-CANX-COX4): 9 µM
- lowest phenotypically active concentration (WPMY1-GM130-SQSTM1): 9 µM
- lowest phenotypically active concentration (WPMY1-TP53BP1-CLTA): 9 µM
- lowest phenotypically active concentration (WPMY1-TUBA1B-RELA): 9 µM
- phenotypically active (WPMY1-ACTB-RAB5A [2]): 1 (active)

Compound: c1ccc2c(c1)Cc1c(Nc3ccc4c(c3)OCCO4)n[nH]c1-2
- lowest phenotypically active concentration (HepG2-ACTB-RAB5A): 3 µM
- lowest phenotypically active concentration (HepG2-CANX-COX4): 3 µM
- lowest phenotypically active concentration (HepG2-GM130-SQSTM1): 9 µM
- lowest phenotypically active concentration (HepG2-TUBA1B-RELA): 3 µM
- lowest phenotypically active concentration (WPMY1-ACTB-RAB5A [1]): 3 µM
- lowest phenotypically active concentration (WPMY1-CANX-COX4): 3 µM
- lowest phenotypically active concentration (WPMY1-GM130-SQSTM1): 3 µM
- lowest phenotypically active concentration (WPMY1-TP53BP1-CLTA): 3 µM
- lowest phenotypically active concentration (WPMY1-TUBA1B-RELA): 3 µM
- phenotypically active (WPMY1-ACTB-RAB5A [2]): 1 (active)

Compound: COc1cc(/C=C/C(=O)N2CCC=CC2=O)cc(OC)c1OC [Piperlongumine]
- lowest phenotypically active concentration (HepG2-ACTB-RAB5A): 3 µM
- lowest phenotypically active concentration (HepG2-CANX-COX4): 3 µM
- lowest phenotypically active concentration (HepG2-GM130-SQSTM1): 3 µM
- lowest phenotypically active concentration (HepG2-TUBA1B-RELA): 3 µM
- lowest phenotypically active concentration (WPMY1-ACTB-RAB5A [1]): 9 µM
- lowest phenotypically active concentration (WPMY1-CANX-COX4): 9 µM
- lowest phenotypically active concentration (WPMY1-GM130-SQSTM1): 3 µM
- lowest phenotypically active concentration (WPMY1-TP53BP1-CLTA): 9 µM
- lowest phenotypically active concentration (WPMY1-TUBA1B-RELA): 9 µM
- phenotypically active (WPMY1-ACTB-RAB5A [2]): 1 (active)

Compound: CCC(=O)N1CCN(c2ccc(-n3c(=O)ccc4cnc5ccc(-c6cnc7ccccc7c6)cc5c43)cc2C(F)(F)F)CC1 [Torin 1]
- lowest phenotypically active concentration (HepG2-ACTB-RAB5A): ≤ 0.3 µM
- lowest phenotypically active concentration (HepG2-CANX-COX4): ≤ 0.3 µM
- lowest phenotypically active concentration (HepG2-GM130-SQSTM1): ≤ 0.3 µM
- lowest phenotypically active concentration (HepG2-TUBA1B-RELA): ≤ 0.3 µM
- lowest phenotypically active concentration (WPMY1-ACTB-RAB5A [1]): ≤ 0.3 µM
- lowest phenotypically active concentration (WPMY1-CANX-COX4): ≤ 0.3 µM
- lowest phenotypically active concentration (WPMY1-GM130-SQSTM1): ≤ 0.3 µM
- lowest phenotypically active concentration (WPMY1-TP53BP1-CLTA): ≤ 0.3 µM
- lowest phenotypically active concentration (WPMY1-TUBA1B-RELA): ≤ 0.3 µM
- phenotypically active (WPMY1-ACTB-RAB5A [2]): 1 (active)

Compound: Cc1cnc(NC(=O)Nc2cc(Br)c(C)cc2OC[C@@H]2CNCCO2)cn1
- lowest phenotypically active concentration (HepG2-ACTB-RAB5A): 3 µM
- lowest phenotypically active concentration (HepG2-CANX-COX4): 9 µM
- lowest phenotypically active concentration (HepG2-GM130-SQSTM1): 1 µM
- lowest phenotypically active concentration (HepG2-TUBA1B-RELA): 1 µM
- lowest phenotypically active concentration (WPMY1-ACTB-RAB5A [1]): ≤ 0.3 µM
- lowest phenotypically active concentration (WPMY1-CANX-COX4): 1 µM
- lowest phenotypically active concentration (WPMY1-GM130-SQSTM1): 3 µM
- lowest phenotypically active concentration (WPMY1-TP53BP1-CLTA): 1 µM
- lowest phenotypically active concentration (WPMY1-TUBA1B-RELA): 1 µM
- phenotypically active (WPMY1-ACTB-RAB5A [2]): 1 (active)

Compound: CN(C)c1ccc(C(=O)NCCCCCCC(=O)NO)cc1
- lowest phenotypically active concentration (HepG2-ACTB-RAB5A): ≤ 0.3 µM
- lowest phenotypically active concentration (HepG2-CANX-COX4): ≤ 0.3 µM
- lowest phenotypically active concentration (HepG2-GM130-SQSTM1): 1 µM
- lowest phenotypically active concentration (HepG2-TUBA1B-RELA): ≤ 0.3 µM
- lowest phenotypically active concentration (WPMY1-ACTB-RAB5A [1]): 1 µM
- lowest phenotypically active concentration (WPMY1-CANX-COX4): ≤ 0.3 µM
- lowest phenotypically active concentration (WPMY1-GM130-SQSTM1): ≤ 0.3 µM
- lowest phenotypically active concentration (WPMY1-TP53BP1-CLTA): ≤ 0.3 µM
- lowest phenotypically active concentration (WPMY1-TUBA1B-RELA): ≤ 0.3 µM
- phenotypically active (WPMY1-ACTB-RAB5A [2]): 1 (active)

Compound: C[C@@H]1CN(CC(=O)Nc2ccc3c(c2)Cc2cccc(-c4cc(=O)cc(N5CCOCC5)o4)c2S3)C[C@H](C)O1
- lowest phenotypically active concentration (HepG2-ACTB-RAB5A): 1 µM
- lowest phenotypically active concentration (HepG2-CANX-COX4): 3 µM
- lowest phenotypically active concentration (HepG2-GM130-SQSTM1): 3 µM
- lowest phenotypically active concentration (HepG2-TUBA1B-RELA): 3 µM
- lowest phenotypically active concentration (WPMY1-ACTB-RAB5A [1]): 3 µM
- lowest phenotypically active concentration (WPMY1-CANX-COX4): 3 µM
- lowest phenotypically active concentration (WPMY1-GM130-SQSTM1): 3 µM
- lowest phenotypically active concentration (WPMY1-TP53BP1-CLTA): 3 µM
- lowest phenotypically active concentration (WPMY1-TUBA1B-RELA): 9 µM
- phenotypically active (WPMY1-ACTB-RAB5A [2]): 1 (active)

Compound: CC(C)(C)c1cnc(CSc2cnc(NC(=O)C3CCNCC3)s2)o1
- lowest phenotypically active concentration (HepG2-ACTB-RAB5A): ≤ 0.3 µM
- lowest phenotypically active concentration (HepG2-CANX-COX4): ≤ 0.3 µM
- lowest phenotypically active concentration (HepG2-GM130-SQSTM1): ≤ 0.3 µM
- lowest phenotypically active concentration (HepG2-TUBA1B-RELA): ≤ 0.3 µM
- lowest phenotypically active concentration (WPMY1-ACTB-RAB5A [1]): ≤ 0.3 µM
- lowest phenotypically active concentration (WPMY1-CANX-COX4): ≤ 0.3 µM
- lowest phenotypically active concentration (WPMY1-GM130-SQSTM1): ≤ 0.3 µM
- lowest phenotypically active concentration (WPMY1-TP53BP1-CLTA): ≤ 0.3 µM
- lowest phenotypically active concentration (WPMY1-TUBA1B-RELA): ≤ 0.3 µM
- phenotypically active (WPMY1-ACTB-RAB5A [2]): 1 (active)
